# Bioassay records deposited in PubChem BioAssay by National Center for Advancing Translational Sciences (NCATS).
# Giardia FBPA inh: Giardia lamblia aldolase inhibition. A8B2U2. purified Giardia FBPA. Potency, µM (top dose mostly 59.6 µM), for inactives: at the highest dose activity, negative = inhibition, most hits filed as inhibitors. actives 0.71% (n = 290,000). AID 2451; note: % is set by controls: 0 for no effect and ±100 for the full control effect; nearly all actives have a fitted effect of over 55% in size
# Target sequence (A8B2U2 whole entry, looked up): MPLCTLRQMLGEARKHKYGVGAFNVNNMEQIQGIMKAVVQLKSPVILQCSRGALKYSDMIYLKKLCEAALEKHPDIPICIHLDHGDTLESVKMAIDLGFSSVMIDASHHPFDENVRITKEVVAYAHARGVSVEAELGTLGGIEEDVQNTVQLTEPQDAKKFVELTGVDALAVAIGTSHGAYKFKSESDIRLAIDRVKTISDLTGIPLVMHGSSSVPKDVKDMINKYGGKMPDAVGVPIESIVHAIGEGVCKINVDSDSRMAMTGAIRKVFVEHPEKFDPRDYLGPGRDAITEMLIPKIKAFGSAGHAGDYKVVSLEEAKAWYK
#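 Giardia FBPA (40 nM reagent) was preincubated 10 min at RT with compound (up to 57.5 uM final), then substrate plus GAPDH/TPI/NAD/arsenate coupling system with diaphorase/resazurin was added; resorufin fluorescence (525/598 nm) was read after 20 min.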
# AmpC inh no detg: inhibitors of E. coli AmpC beta-lactamase without detergent | P00811 | AmpC nitrocefin hydrolysis, absorbance 480 nm, 0.0001% Triton | Potency, µM (top dose mostly 57.1 µM), for inactives: at the top dose activity change, negative = inhibition, most hits filed as inhibitors | actives 0.52% (n = 330,000);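 note: plate controls were no compound for no effect and no enzyme for full effect; nearly all actives have a fitted effect of over 20% in size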
#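 20 mM phosphate pH 7.0 + 0.01% (detergent screen) or 0.0001% Triton X-100; 5.3 nM AmpC reagent; cpd preinc 15 min RT; nitrocefin (800 uM stock) to start; A480 q20 s × 4 min; Activity was normalised to no-enzyme and no-compound control wells.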
# AmpC inh detg: blocks E. coli AmpC beta-lactamase in detergent assay | P00811 | AmpC hydrolysis of nitrocefin, absorbance 480 nm, 0.01% Triton | Potency, µM (highest dose often 114 µM), for inactives: at the top dose activity change, negative = inhibition, most hits filed as inhibitors | actives 0.041% (n = 370,000) | AID 485294;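 note: 0% = no-compound wells and -100% = no-enzyme wells; nearly all actives have a fitted effect of over 25% in size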
#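 20 mM phosphate pH 7.0 + 0.01% (detergent screen) or 0.0001% Triton X-100; 5.3 nM AmpC reagent; cpd preinc 15 min RT; nitrocefin (800 uM stock) to start; A480 q20 s × 4 min; Activity was normalised to no-enzyme and no-compound control wells.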
# SARS PLP yeast: SARS-CoV PLP inhibition in yeast | Potency, µM (series often up to 32.9 µM), inactives show top-dose activity, positive = growth rescue, most hits filed as activators | AID 485353 | actives 0.19% (n = 330,000) | S. cerevisiae expressing SARS-CoV PLpro, growth rescue; calls by dose curve; note: 0% is about no effect; nearly all actives have a fitted effect of over 55% in size
# Active calls of the source: *; ? = inconclusive; . = not tested or not shown; [ ] = dose if it differs, or a comment. Hits are enriched below; roughly 1.1% of the tested compounds scored in any of these assays. Unless noted, calls come from the whole dose curve; as a rule, active = well fitted curve in the direction sought with a large enough effect; inconclusive = small, poorly fitted or top-dose-only effect, or another doubt; inactive = no such curve, though single readings can be large; an effect the other way counts as inactive or inconclusive. Potency is the fitted concentration of half-maximal effect.
SMILES,Giardia FBPA inh,AmpC inh no detg,AmpC inh detg,SARS PLP yeast
CSc1cccc(NC(=O)Cn2c3ncccc3c(=O)n2-c2ccc(C)cc2)c1,.,.,6%,.
CCC(C)S(=O)(=O)c1oc(-c2cccs2)nc1S(=O)(=O)c1ccccc1 (configuration not stated),.,.,-5%,.
O=S(=O)(Nc1nc2ccccc2s1)c1ccc(Br)s1,16%,32µM*,?,-3%
COC(=O)c1nc(-c2ccc3c(n2)C(=O)C(N)=C(OC)C3=O)c(N)c(-c2ccc(OC)c(OC)c2O)c1C,10µM*,-11%,3%,1%
COc1ccc(-c2nc3scc(CCNS(=O)(=O)c4ccc5c(c4)OCCO5)n3n2)cc1,.,.,1%,.
O=C(Nc1nnc(C2=COCCO2)o1)c1cccc(F)c1,.,-15%,5%,1%
CCN(CC)c1ccc(NS(=O)(=O)c2ccc3c(c2)CCCN3C(C)=O)c(C)c1,.,.,1%,.
CC(C)Cn1c(-c2csc(C(C)C)c2)n[nH]c1=S,9%,-23%,7%,-2%
O=C(CSc1ncc2c(n1)-c1ccccc1N(Cc1ccc(F)cc1)S2(=O)=O)c1ccc(Cl)cc1,.,.,6%,.
O=C(/C=C/c1c[nH]c2ccccc12)c1ccccc1,-12%,16µM*,-9%,-80%
CN(C)S(=O)(=O)c1ccc(C(=O)Nc2nnc(-c3ccc4c(c3)CCCC4)o2)cc1,?,2.8µM*,?,0%
Cc1c(O)nc(SCC(=O)Nc2ccc3c4c(cccc24)CC3)n(-c2ccccc2)c1=O,2%,35µM*,-2%,?
CCCSc1nnc(N2C(=O)CC(c3ccsc3)C3=C2CCCC3=O)s1 (configuration not stated),6%,4.5µM*,?,-2%
COc1cccc2cc(C(=O)CS(=O)(=O)c3ccc(Cl)cc3)c(=O)oc12,.,16µM*,4%,-1%
CCOc1ccc(N2CC(NC(=O)c3cccc4ccccc34)CC2=O)cc1 (configuration not stated),.,32µM*,?,-6%
Cc1ccccc1CCN(C(=O)Cn1nnc2ccccc21)C(C(=O)NC(C)(C)C)c1ccsc1 (configuration not stated),1%,-17%,5%,-7%
c1ncc(-c2ccoc2)c(NC2CC2)n1,-29%,.,.,.
COc1cc(C(=O)O[C@@H]2CC3CC[C@]2(C)C3(C)C)ccc1O,-6%,.,.,.
O=c1oc2ccccc2c2oc3cc(O)c(O)cc3c12,?,14µM*,-1%,-1%
O=c1c2[nH]c3ccc(F)cc3c2ncn1CCN1CCN(Cc2ccccc2)CC1,2%,0.32µM*,?,-2%
NS(=O)(=O)c1ccc(S(=O)(=O)N(CCc2ccccc2)Cc2ccccn2)cc1,2%,-2%,-9%,3.5µM*
COc1ccc(-c2cn3nc(N4CCC(C(=O)Nc5ccc(C)cc5)CC4)sc3n2)cc1,.,.,18%,.
CCOC(=O)Cc1csc(NC(=O)Nc2cccc(Cl)c2)n1,4%,20µM*,-2%,13%
O=C(N/N=C/c1ccc(-c2ccc(S(=O)(=O)Nc3ncccn3)cc2)o1)c1cc2ccccc2cc1O,-2%,20µM*,-12%,8%
CCOC(=O)c1ccc(CC(=O)c2ccc(O)c(O)c2O)o1,11µM*,-42%,4%,10%
SMILES,Giardia FBPA inh,AmpC inh no detg,AmpC inh detg,SARS PLP yeast
CCOc1ccc(C(=O)Nc2nnc(S(=O)(=O)N(CC)c3ccccc3C)s2)cc1,.,.,11%,.
COc1cccc(-c2nc(SCC(=O)Nc3ccc4c(c3)OCCO4)c(-c3ccc(C)cc3)[nH]2)c1,.,.,-3%,.
NC(=O)c1c(NC(=O)CN2C(=O)CCC2=O)sc2c1CCCCC2,-8%,32µM*,-2%,4%
CCc1cccc2c(C(=O)COC(=O)c3ccc(O)cc3)c[nH]c12,3%,28µM*,-11%,3%
COc1ccc(/C=C\c2onc(C)c2S(=O)(=O)N2CCC(C(=O)Nc3ccc(C)cc3C)CC2)cc1,.,.,3%,.
Cc1ccc(CSc2nc3ccncc3n2CC(=O)Nc2cc(C)cc(C)c2)cc1,8%,7.1µM*,-7%,8%
Nc1ccc2c(c1)C(=O)C(=O)c1ccccc1-2,?,-22%,13%,-44%
